Test [1] deals with Luciferin 4-monooxygenase (Photinus pyralis) (UniProt P08659). Kind of test: qHTS assay to identify small molecule inhibitors of firefly luciferase (AID 1224835). Note: series mostly up to about 120 µM; nearly all actives have a fitted effect of over 25% in size. A digest of the protocol:
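Inhibition of purified Photinus luciferase is measured by luminescence. Substrate levels (D-luciferin, ATP) sit at their KM values. Each compound is tested in a concentration series.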

The nature of test [2]: qHTS assay to identify small molecule agonists of the constitutive androstane receptor (CAR) signaling pathway - cell viability counter screen (AID 1224836). Note: series mostly up to about 92 µM; nearly all actives have a fitted effect of over 45% in size. The gist of the method: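 Counter screen multiplexed with the CAR reporter readout: HepG2 cells co-transfected with hCAR and the CYP2B6-2.2kb construct receive a 15-concentration compound series and 0.75 uM PK11195 (final), then CellTiter-Fluor fluorescence is read after 23 h.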
(In qHTS, concentration-response curves come from the screen itself.)

Test [3] can be described thus: qHTS assay to identify small molecule antagonists of the constitutive androstane receptor (CAR) signaling pathway - cell viability counter screen (AID 1224837). Note: series mostly up to about 92 µM; nearly all actives have a fitted effect of over 45% in size. A digest of the protocol:
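HepG2 cells stably expressing hCAR and a CYP2B6-2.2kb reporter were plated and pre-incubated 4 hr at 37 C/5% CO2, then given compounds at 15 concentrations plus 50 nM CITCO (final). After 23 hr, viability was read by CellTiter-Fluor fluorescence.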

In test [4] the target is Nuclear receptor subfamily 1 group I member 3 (Homo sapiens) (UniProt Q14994). The test can be described thus: qHTS assay to identify small molecule antagonists of the constitutive androstane receptor (CAR) signaling pathway (AID 1224838). Note: nearly all actives have a fitted effect of over 40% in size. The gist of the method: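 HepG2 cells stably co-transfected with hCAR and a CYP2B6-2.2kb luciferase reporter were seeded 4 h before compound addition at 15 concentrations. Cells were stimulated with 50 nM CITCO (final) for 24 h at 37 C; luciferase luminescence was then read.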
Chain of Nuclear receptor subfamily 1 group I member 3 (Homo sapiens) (Q14994 whole entry, looked up): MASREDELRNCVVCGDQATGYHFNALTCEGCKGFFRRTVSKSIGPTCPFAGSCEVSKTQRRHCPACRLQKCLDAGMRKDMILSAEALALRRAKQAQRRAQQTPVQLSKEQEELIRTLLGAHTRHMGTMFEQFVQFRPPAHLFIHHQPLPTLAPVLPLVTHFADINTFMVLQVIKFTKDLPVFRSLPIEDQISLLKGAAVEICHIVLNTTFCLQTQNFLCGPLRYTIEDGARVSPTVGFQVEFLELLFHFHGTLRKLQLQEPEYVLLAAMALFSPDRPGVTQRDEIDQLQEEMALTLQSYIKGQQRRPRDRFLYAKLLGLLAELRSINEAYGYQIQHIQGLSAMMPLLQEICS

For test [5] the target is unchanged. Kind of test: qHTS assay to identify small molecule agonists of the constitutive androstane receptor (CAR) signaling pathway (AID 1224839). Note: series mostly up to about 92 µM; nearly all actives have a fitted effect of over 15% in size. The gist of the method: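 A 15-concentration quantitative screen uses HepG2 cells co-transfected stably with human CAR and CYP2B6-2.2kb reporter. Treatment lasts 24 h with 0.75 uM PK11195 final present; ONE-Glo luminescence is the signal.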

Test [6] in a line: qHTS assay to identify small molecule antagonists of the estrogen related receptor signaling pathway with the pleiotropic PPARgamma coactivator (PGC) from Tox21 10K library - cell viability counter screen (AID 1224840; active = well fitted cell-killing curve with a large enough effect in the repeat runs, not every such curve was filed as active; note: nearly all actives have a fitted effect of over 40% in size). The gist of the method:
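PGC/ERR cells were seeded at 2,000 cells/well and left 6 hours at 37 C/5% CO2 before pin-tool addition of compounds in DMSO. After 17.5 hours at 37 C, CellTiter-Fluor was added and fluorescence read 30 minutes later.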

Test [7] can be described thus: qHTS assay to identify small molecule antagonists of the estrogen related receptor signaling pathway with the pleiotropic PPARgamma coactivator (PGC) from Tox21 10K library (AID 1224841; call rule not given here; note: series mostly up to about 92 µM; actives are mostly falling curves and most rising ones were filed inactive; nearly all actives have a fitted effect of over 50% in size). The gist of the method: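 PGC/ERR reporter cells were seeded at 2,000 cells/well and held 6 hours at 37 C/5% CO2 before pin-tool addition of compounds in DMSO. After 18 hours at 37 C, One-Glo was added and luminescence read after 30 minutes at room temperature.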

Test [8] is described as follows: qHTS assay to identify small molecule agonists of the estrogen related receptor signaling pathway with the pleiotropic PPARgamma coactivator (PGC) from Tox21 10K library (AID 1224842). Note: nearly all actives have a fitted effect of over 15% in size. A digest of the protocol: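 Luminescence from One-Glo (30 min, room temperature) measured after PGC/ERR cells had 18 h at 37 C with pinned compound (23 nL in DMSO). Cells had been seeded at 2,000 per well and pre-incubated 6 h.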

Test [9] concerns the target Thyrotropin receptor (Homo sapiens) (UniProt P16473). The test can be described thus: qHTS assay to identify small molecule agonists of the thyroid stimulating hormone receptor (TSHR) signaling pathway (AID 1224843; calls by dose curve; note: nearly all actives have a fitted effect of over 45% in size). A digest of the protocol: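 Screening of the Tox21 10K collection used HEK293 cells engineered with TSHR at 800 cells per well. After a 30-min room-temperature compound exposure, HTRF cAMP reagents were added and fluorescence recorded 1 h later.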

Test [10] in a line: qHTS assay to identify small molecule agonists of the hypoxia (HIF-1) signaling pathway - cell viability counter screen (AID 1224844; calls by dose curve; note: nearly all actives have a fitted effect of over 50% in size). A digest of the protocol: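 HRE-bla ME-180 cells in medium with 0.5% dialyzed FBS were preincubated 5 hrs at 37C, exposed to compounds for 17 hrs, then viability was read as CellTiter-Glo luminescence after 30 min at room temperature, in the reporter wells.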

A short description of test [11]: qHTS assay to identify small molecule agonists of H2AX (AID 1224845; active = well fitted activation curve with a large enough effect in the signal ratio in the repeat runs, not every such curve was filed as active; the % refers to the signal ratio; note: potency is the fitted concentration of half-maximal effect). The gist of the method:
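Phospho-H2AX Ser139 measured by HTRF (ex 320 nm; em 665 and 620 nm) after 24 hr antibody incubation. Compounds, 15 concentrations, 0.76% DMSO, were applied to CHO-K1 cells for 3hr at 37C before lysis.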

Test [12] can be described thus: qHTS assay to identify small molecule agonists of the hypoxia (HIF-1) signaling pathway (AID 1224846; active = well fitted activation curve with a large enough effect in the signal ratio in the repeat runs, not every such curve was filed as active; the % refers to the signal ratio). A digest of the protocol: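 HRE-bla ME-180 cells (beta-lactamase reporter under hypoxia response element) were plated at 2,000 cells/well in medium with 0.5% dialyzed FBS, rested 5 hrs, then given compounds in DMSO for 17 hrs at 37C, 5% CO2. Reporter induction was read with CCF4-AM FRET substrate.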

A short description of test [13]: qHTS assay to identify small molecule agonists of H2AX - cell viability counter screen (AID 1224847; calls by dose curve; note: top concentration of the series differs between compounds; nearly all actives have a fitted effect of over 30% in size). A digest of the protocol: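 We seed wild-type CHO-K1 cells overnight, treat them for 3 hr at 37C with compounds in 15-concentration series, and quantify remaining viability by CellTiter-Glo luminescence.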
The nature of test [14]: qHTS assay to identify small molecule antagonists of the estrogen related receptor (ERR) signaling pathway from Tox21 library (AID 1224848). Note: nearly all actives have a fitted effect of over 50% in size. A digest of the protocol:
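Antagonist-mode screen of the Tox21 10K library in an NTP-provided ERR reporter cell line; 18 h compound exposure at 37 C, luminescence measured with ONE-Glo.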

Test [15] can be described thus: qHTS assay to identify small molecule agonists of the estrogen related receptor (ERR) signaling pathway from Tox21 library (AID 1224849; calls by dose curve; note: nearly all actives have a fitted effect of over 15% in size). The gist of the method: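 ERR reporter cell line (NTP) seeded, rested 6 h at 37 C/5% CO2, then pinned with Tox21 compounds in DMSO. After 18 h at 37 C, ONE-Glo luciferase luminescence was read following 30 min at room temperature.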

A short description of test [16]: qHTS RealTime-Glo MT Cell Viability Assay in HepG2 cells - 24 hour (AID 1224867). Note: nearly all actives have a fitted effect of over 50% in size. A digest of the protocol:
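qHTS, HepG2, 600 cells/well, RealTime-Glo (NanoLuc + prosubstrate) added with cells; 5 h preincubation; DMSO compound addition; 37 C; luminescence at 0/8/16/24/32/40 h.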

Test [17] can be described thus: A CellTox Green Cytotoxicity Assay to monitor cytotoxicity in HEK293 cells - 0 hour (AID 1224869). Note: nearly all actives have a fitted effect of over 50% in size. The gist of the method: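 HEK293 cells premixed with CellTox Green dye were seeded at 600 cells/well and left 5 h at 37 C/5% CO2 before pin transfer of 23 nL compound in DMSO. Fluorescence from dye bound to dead-cell DNA was read during 40 h treatment.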
A short description of test [18]: qHTS RealTime-Glo MT Cell Viability Assay in HepG2 cells - 40 hour (AID 1224870). Note: nearly all actives have a fitted effect of over 50% in size. The gist of the method:
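Real-time viability: cells seeded at 600 per well together with NanoLuc and cell-permeant prosubstrate, compounds added after 5 h incubation. Luminescence tracked at 0, 8, 16, 24, 32 and 40 h of exposure.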

Test [19] in a line: qHTS RealTime-Glo MT Cell Viability Assay in HEK293 cells - 32 hour (AID 1224868). The gist of the method: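 Assay medium contained NanoLuc luciferase plus cell-permeant prosubstrate, added with HEK293 cells at 600 cells/well. After 5 h at 37 C/5% CO2 compounds were added; plates stayed at 37 C for 40 h with serial luminescence reads.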
The nature of test [20]: qHTS assay to identify small molecule antagonists of the estrogen related receptor (ERR) signaling pathway from Tox21 library - cell viability counter screen (AID 1224834). Note: nearly all actives have a fitted effect of over 30% in size. The gist of the method: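 ERR reporter cells were plated 6 h before compound addition, then exposed to test compounds in DMSO for 17.5 h at 37 C. Viability was read as CellTiter-Fluor fluorescence after a 30-minute incubation at 37 C.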

SMILES strings stand for the structures. Values without a mark were called inactive. Records with an inconclusive call do not appear. The source made the active and inactive calls. Unless noted, calls come from the whole dose curve; as a rule, active = well fitted curve in the direction sought with a large enough effect in the repeat runs; inconclusive = weak or mixed curves; inactive = no such curve, though single readings can be large; an effect the other way counts as inactive or inconclusive.

Chain of Luciferin 4-monooxygenase (Photinus pyralis) (P08659 whole entry, looked up): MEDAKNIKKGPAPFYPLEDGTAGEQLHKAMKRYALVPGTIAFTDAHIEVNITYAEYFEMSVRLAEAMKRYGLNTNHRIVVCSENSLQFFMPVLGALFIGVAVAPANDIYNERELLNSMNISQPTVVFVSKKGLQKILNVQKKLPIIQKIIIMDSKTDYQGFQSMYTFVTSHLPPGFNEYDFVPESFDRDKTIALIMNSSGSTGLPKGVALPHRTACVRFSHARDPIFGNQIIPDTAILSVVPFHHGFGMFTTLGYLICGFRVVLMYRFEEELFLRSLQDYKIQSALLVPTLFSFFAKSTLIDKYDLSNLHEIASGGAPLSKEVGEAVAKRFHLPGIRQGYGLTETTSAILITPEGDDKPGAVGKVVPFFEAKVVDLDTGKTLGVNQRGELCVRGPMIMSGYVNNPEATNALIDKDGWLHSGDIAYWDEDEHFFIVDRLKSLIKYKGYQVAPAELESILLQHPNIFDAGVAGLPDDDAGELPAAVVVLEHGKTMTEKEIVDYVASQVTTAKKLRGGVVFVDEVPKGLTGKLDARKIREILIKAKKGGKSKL
Chain of Thyrotropin receptor (Homo sapiens) (P16473 whole entry, looked up): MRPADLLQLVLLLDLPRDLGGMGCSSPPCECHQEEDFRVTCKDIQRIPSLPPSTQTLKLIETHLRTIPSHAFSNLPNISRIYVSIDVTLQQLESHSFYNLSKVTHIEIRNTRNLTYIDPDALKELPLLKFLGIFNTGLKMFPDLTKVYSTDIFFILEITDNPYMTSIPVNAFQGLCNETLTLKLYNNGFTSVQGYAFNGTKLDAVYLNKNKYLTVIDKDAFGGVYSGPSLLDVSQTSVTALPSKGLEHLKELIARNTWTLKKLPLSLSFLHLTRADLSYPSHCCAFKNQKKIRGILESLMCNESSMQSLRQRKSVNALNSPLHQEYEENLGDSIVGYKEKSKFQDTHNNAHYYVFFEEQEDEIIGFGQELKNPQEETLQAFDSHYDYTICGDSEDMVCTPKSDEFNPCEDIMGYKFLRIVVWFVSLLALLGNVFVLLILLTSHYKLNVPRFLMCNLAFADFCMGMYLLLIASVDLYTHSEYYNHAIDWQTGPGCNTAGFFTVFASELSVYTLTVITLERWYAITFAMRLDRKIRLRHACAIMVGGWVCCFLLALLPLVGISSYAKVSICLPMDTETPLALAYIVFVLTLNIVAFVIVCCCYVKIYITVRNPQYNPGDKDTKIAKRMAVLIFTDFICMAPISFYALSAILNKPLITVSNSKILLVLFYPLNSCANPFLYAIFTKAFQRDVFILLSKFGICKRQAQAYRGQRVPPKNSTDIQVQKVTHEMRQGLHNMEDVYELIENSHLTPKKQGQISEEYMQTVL

For the compound `CC1=C(C/C=C(\C)CCC[C@H](C)CCC[C@H](C)CCCC(C)C)C(=O)c2ccccc2C1=O`, the Potency result in [1], in test [4], in test [5], in test [7], in test [8] and in test [9] was “inactive” throughout. The Potency result in [10], in test [11], in test [14] and in [18] was “inactive” in each case. Further, the compound was classed as inactive in test [2], in test [3], in [6], in [12], in test [13] and in test [15]. Moreover, the compound was called inactive in test [16] and in test [17].
Consider `CO/N=C(\C(=O)N[C@@H]1C(=O)N2C(C(=O)O)=C(CSc3nc(=O)c(O)nn3C)CS[C@H]12)c1csc(N)n1`, for which the Potency entry in [1], in test [4], in [5], in test [7], in test [8] and in test [9] was “inactive” each time. Also, the Potency result in test [10], in test [11], in test [14], in test [19] and in test [18] was “inactive” throughout. Further, the result in test [2], in test [3], in [6], in test [13], in test [15] and in test [16] was inactive. Further, in test [17], the call was inactive.
In the case of `O=C(O)c1cn(C2CC2)c2cc(N3CCNCC3)c(F)cc2c1=O`, the Potency result in test [20], in test [9], in [10], in test [11] and in [18] was “inactive” each time. The call in [2], in test [6], in [13], in test [16] and in [17] was inactive.
Consider `CC1(C)[C@@H]2CC[C@@]1(C)[C@H](O)C2`, for which the Potency entry in test [20], in test [9], in test [10], in test [11], in [19] and in [18] was “inactive” each time. In addition, the call in [2], in test [3], in [6], in test [12], in [13] and in [16] was inactive. For the same compound, in test [17], the compound was called inactive.
For `CC(N)C12CC3CC(CC(C3)C1)C2` (centres undefined), the Potency result in test [20], in [1], in test [9], in test [10], in [19] and in test [18] was “inactive” throughout. For the same compound, the result in test [6], in [12], in [13], in [16] and in test [17] was inactive.
`CC(C)(C)c1ccc(-c2ccc(C(C)(C)C)cc2)cc1`: the Potency result in test [1], in test [4], in test [5], in [7], in [8] and in [9] was “inactive” each time. In addition, the Potency entry in [10], in test [11], in [14], in test [19] and in [18] was “inactive” each time. Moreover, the result in [2], in [3], in [6], in [12], in test [13] and in test [15] was inactive. Further, the compound was classed as inactive in test [16] and in [17].
For `Nc1ccn([C@@H]2O[C@H](CO)[C@@H](O)C2O)c(=O)n1` (some centres undefined), the Potency result in [1], in test [5], in test [7], in test [8], in test [10] and in test [14] was “inactive” in each case. For the same compound, the Potency entry in test [19] and in [18] was “inactive” in each case. Besides, the call in test [2], in test [3], in test [6], in [12], in test [13] and in [15] was inactive. For the same compound, the call in [16] and in test [17] was inactive. For the same compound, in [11], the Potency was 56.6 µM (active).
With `CCOC(=O)CCC(=O)OCC`, the Potency entry in [1], in [4], in [5], in test [7], in test [8] and in [9] was “inactive” in each case. Also, the Potency result in test [10], in test [11], in test [14], in [19] and in [18] was “inactive” in each case. The call in test [2], in [6], in test [12], in test [13], in [15] and in test [16] was inactive. Moreover, the outcome in test [17] was inactive.

For the origin of these results see PubChem BioAssay (Tox21).
